CRFBP-R2 block: blocks CRF-induced signaling of the CRF-BP/CRF-R2 complex. HEK293 CRF-R2/CRF-BP, CRF-induced calcium fluorescence. inhibition, % at 11.8 µM. 350,000 compounds, 0.59% hits. AID 588475;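 active = inhibition of the ligand-induced calcium signal above about 50% at the single tested concentration, limit read from the data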
CRFBP-R2 agonist: agonists of human CRF-binding protein/CRF-R2 receptor complex. HEK293 CRF-R2/CRF-BP, calcium dye fluorescence (FLIPR); percent of saturating CRF peptide response. activation, % at 13.2 µM. 350,000 compounds, 0.46% hits;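 active = activation of at least 50%, plus an integration ratio under a set limit after plate pattern correction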;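 note: plate controls were neutral control wells without compound for no effect and CRF at EC100 for full effect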
V-ATPase pH: yeast V-ATPase proton transport regulation by pHLuorin | response, % at 10 µM | S. cerevisiae, pHLuorin cytosolic pH fluorescence | 350,000 compounds, 0.37% hits; in the data active = response mostly above about 7.3%, no sharp cut-off; inactive = mostly below about 5.4%; note: actives read high
NTR1 agonist: activates human neurotensin receptor 1. activation, % at 20 µM. NTR1-U2OS beta-arrestin-GFP spot imaging, agonist mode. 330,000 compounds, 0.17% hits. P30989;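 active = activation at or above 40% of the spot to cytoplasm intensity ratio, with at least 20 cells analyzed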;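 note: 0% = DMSO without peptide and 100% = 100 nM NTR1 peptide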
Target sequence (P30989 whole entry, looked up): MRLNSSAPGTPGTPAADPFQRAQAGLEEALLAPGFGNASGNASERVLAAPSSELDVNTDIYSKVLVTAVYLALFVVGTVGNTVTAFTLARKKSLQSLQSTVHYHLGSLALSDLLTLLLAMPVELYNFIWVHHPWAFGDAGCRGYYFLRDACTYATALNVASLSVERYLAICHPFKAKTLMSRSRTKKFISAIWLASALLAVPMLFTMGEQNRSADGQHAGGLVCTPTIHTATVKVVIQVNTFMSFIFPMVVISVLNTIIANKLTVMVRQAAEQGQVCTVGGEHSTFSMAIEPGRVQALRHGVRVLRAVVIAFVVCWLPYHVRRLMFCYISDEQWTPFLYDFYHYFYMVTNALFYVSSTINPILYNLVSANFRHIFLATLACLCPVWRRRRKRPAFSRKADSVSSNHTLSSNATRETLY
An asterisk follows results filed as active; / = no result shown; ! = not active in a repeat. Most compounds without a hit are left out; they make up all but 1.5% or so of the library.

SMILES	CRFBP-R2 block	CRFBP-R2 agonist	V-ATPase pH	NTR1 agonist
O=C(/C=C/c1cn(CC(O)CN2CCCCC2)c2ccccc12)c1cccs1 (stereo unspecified)	-80.2	63.2*	2.4	/
CCOC(=O)[C@@H]1[C@H]2COc3ccc(Br)cc3[C@@H]2N2C(=O)N(c3ccc(C(F)(F)F)cc3)C(=O)[C@]12C	-8.4	7.8	-0.4	0.2
COc1ccc(NS(=O)(=O)c2ccc(C)c(C(=O)NCCCn3ccnc3)c2)cc1	-19.2	4.4	-2.5	/
O=C1C(Cc2ccc3[nH]ccc3c2)NC(=S)N1c1ccccc1 (stereo unspecified)	-7.2	0.2	1.4	-0.6
CN(C)c1ccc(/C=C2\Oc3ccc(C#Cc4cccc(N)c4)cc3C2=O)cc1	-40.2	80.4*	-8.9	-4.4
COc1ccc(C)cc1NC(=O)C1CCN(S(=O)(=O)c2ccc3c(c2)NC(=O)CO3)CC1	-9.9	-4.2	-0.1	-0.3
CCOC(=O)/C(=C\c1ccc(N2CCC(c3ccccc3)=N2)cc1)C(C)=O	-105.0	99.2*	8.3	/
Cn1c(=O)n(Cc2ccccc2Cl)c2ccccc21	52.5*	0.0	-1.5	0.4
CCOC(=O)/C(C#N)=C\c1ccc2c(c1)OCO2	110.2*	-0.9	3.5	0.3
CC(C)N1CCC(=O)NC1=O	4.2	-4.3	-2.0	/
O=C(O)C1C2C=CC(C2)C1C(=O)NCCc1cccc(Cl)c1 (stereo unspecified)	50.1*	1.0	5.0	0.0
CCOC(=O)/C(C#N)=C1\SS/C(=C(/C#N)C(=O)OCC)S1	/	/	/	1.1
CC(=O)Nc1sc2c(c1-c1nc3ccccc3s1)CCN(C(C)C)C2	-64.3	80.3*	0.0	11.2
CCCCCCn1c(=O)[nH]c2nc3cc(N)c(C)cc3nc2c1=O	-227.9	324.9*	-1.1	/
Cn1c(SCCN2CCCCC2)nnc1-c1ccccc1Br	5.4	0.1	3.5	-0.6
CCN(CC)C(=O)c1c(C)nc2ccccn12	85.4*	-7.8	3.3	-0.7
COc1cc(/C=C2\SC(=S)N(C(C(=O)O)c3ccccc3)C2=O)ccc1O (stereo unspecified)	-51.3	52.7*	-2.4	-1.1
Cc1ccc(N=C2NC(=O)C(CC(=O)O)S2)cc1 (stereo unspecified)	-1.3	3.9	21.6*	-1.7
CC(=O)C[C@H]1c2ccccc2S(=O)(=O)N1c1ccccc1	-1.1	0.2	-2.4	-1.5
COc1ccc(C2=NC(C)(C)Cc3cc(OC)c(OC)cc32)cc1	4.4	-1.1	-0.7	1.5
CCCCn1c(N)c(N(CC(C)C)C(=O)CCCSc2nncs2)c(=O)[nH]c1=O	15.9	-1.2	-1.7	2.9
O=C(Nc1nnc(S(=O)(=O)N2CCCCC2)s1)c1cccc(Br)c1	58.5*	13.9	-0.3	2.4
Cc1nn(-c2cc(C(F)(F)F)ccc2Cl)c2nc(C(Cl)(Cl)Cl)[nH]c(=O)c12	52.1*	0.5	4.1	5.4
Cc1cc(C)nc(OC(C(=O)O)C(OCC(C)C)(c2ccccc2)c2ccccc2)n1 (stereo unspecified)	17.1	0.3	-1.3	1.1
COc1cccc(NC(=O)CSc2nnnn2C2CCCCC2)c1	-3.4	-1.6	-0.2	0.6
SMILES	CRFBP-R2 block	CRFBP-R2 agonist	V-ATPase pH	NTR1 agonist
CCNC(=O)CC1SC(=Nc2ccc(C)cc2)NC1=O (stereo unspecified)	4.7	-1.5	-4.4	2.8
CNc1nc(Cl)nc(Nc2ccccc2)n1	103.1*	0.0	0.6	0.0
O=C(Nc1ccn(CCCNCc2ccc3c(c2)OCO3)c(=O)n1)OCc1ccccc1	110.3*	0.9	0.9	/
Cc1ccc2c(c1)C(C)CC(C)(C)N2C(=O)CN1CCN(C)CC1 (stereo unspecified)	68.0*	-2.9	-5.9	-2.2
CCCC(=O)Nc1nnc(SCC(=O)Nc2ccc(OCC)cc2)s1	1.9	0.5	/	/
O=C(CSc1ccc(F)cc1)Nc1ccc2c(c1)C(=O)NC2=O	6.5	-2.2	-4.4	0.8
CCC1=CC(c2ccccc2)n2ncnc2N1 (stereo unspecified)	-4.7	-3.0	14.1*	1.1
CC(C)N1CCc2c(sc(NC(=O)CCc3ccccc3)c2C(N)=O)C1	-70.5	62.4*	-3.2	0.9
Cc1cc(/C=C2\C(=N)N3C(SCc4ccccc4)=NSC3=NC2=O)c(C)n1Cc1ccccc1	3.8	6.7	-4.5	2.4
Cc1ccc(NC(=O)COC(=O)CN2C(=O)NC3(CCCC3)C2=O)cc1S(=O)(=O)N(C)C	61.1*	2.0	-1.8	2.0
N=C1/C(=C\c2coc3ccc(O)cc3c2=O)C(=O)N=C2SC=CN12	-87.9	151.7*	-0.6	2.3
CCN1C(=O)[C@H]2[C@H]3CN=C(SC)N3[C@@](C)(C(=O)OC)[C@H]2C1=O	12.4	-4.3	1.4	/
CCCCn1c(=O)c(CCC(=O)O)nc2ccccc21	18.7	-4.3	-2.3	1.6

Source: PubChem BioAssay
